Screening data from PubChem BioAssay.
The list is not random: actives were taken first. Their share in the collection is about 12%.
JMJD2A Tudor = qHTS Assay for Inhibitors of JMJD2A-Tudor Domain; Lysine-specific demethylase 4A (Homo sapiens), O75164; AlphaScreen JMJD2A-Tudor / H3K4me3 peptide binding; Potency, µM (top dose mostly 114 µM), usual class: inhibitors; hit rate 4.4% among 390,000; AID 504339, 2011; note: nearly all actives have a fitted effect of over 50% in size
PLK1 PBD inh = qHTS for Inhibitors of PLK1-PDB (polo-like kinase 1 - polo-box domain): Primary Screen. Plk1 PBD binding of FITC phosphopeptide, fluorescence polarization. Potency, µM, usual class: inhibitors. hit rate 2.8% among 360,000; note: series mostly up to about 57 µM; nearly all actives have a fitted effect of over 65% in size
G9a inh = qHTS Assay for Inhibitors of Histone Lysine Methyltransferase G9a; Histone-lysine N-methyltransferase EHMT2 (Homo sapiens), Q96KQ7; G9a H3K9 monomethylation, AlphaScreen, 2 h; Potency, µM (highest dose often 102 µM), usual class: inhibitors; hit rate 8.8% among 350,000; AID 504332, 2011; note: nearly all actives have a fitted effect of over 75% in size
Target sequence (Q96KQ7 913-1193 limits assumed): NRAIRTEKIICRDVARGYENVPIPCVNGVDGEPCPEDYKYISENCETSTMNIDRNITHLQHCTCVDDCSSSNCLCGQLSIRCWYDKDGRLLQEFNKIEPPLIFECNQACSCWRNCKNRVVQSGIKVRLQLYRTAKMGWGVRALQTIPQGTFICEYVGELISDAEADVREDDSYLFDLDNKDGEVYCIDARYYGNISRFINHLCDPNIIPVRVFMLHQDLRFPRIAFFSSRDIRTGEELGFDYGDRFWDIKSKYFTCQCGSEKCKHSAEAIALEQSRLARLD
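G9a (20 nM) preincubated 15 min RT with compounds, then 500 nM biotinylated H3K9 peptide and 20 uM SAM added; 2 h RT reaction. Monomethyl-H3K9 product detected by AlphaScreen with anti-H3K9me1 antibody, streptavidin donor and anti-rabbit IgG acceptor beads.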
HP1b binding inh = HTS for Inhibitors of HP1-beta Chromodomain Interactions with Methylated Histone Tails | hit rate 0.56% among 390,000 | AlphaScreen HP1-beta / biotin-H3K9me3 peptide binding | Potency, µM (doses to about 114 µM), hits mostly inhibitors; note: nearly all actives have a fitted effect of over 70% in size
Target sequence (P83916 whole entry, looked up): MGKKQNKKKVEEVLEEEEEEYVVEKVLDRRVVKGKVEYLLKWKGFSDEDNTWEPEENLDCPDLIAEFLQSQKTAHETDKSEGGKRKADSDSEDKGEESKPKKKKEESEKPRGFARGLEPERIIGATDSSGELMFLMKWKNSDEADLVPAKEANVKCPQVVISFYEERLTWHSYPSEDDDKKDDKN
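HP1-beta protein (50 nM final) preincubated 30 min at room temperature with biotinylated H3(1-18)K9me3 peptide (50 nM) in PBS pH 7.4, 0.01% Tween-20, then compound added for 30 min. AlphaScreen streptavidin donor/nickel chelate acceptor beads (10 ug/mL final), 30 min dark, luminescence read.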
PI5P4K alpha inh = qHTS for Inhibitors of phosphatidylinositol 5-phosphate 4-kinase (PI5P4K) | Phosphatidylinositol 5-phosphate 4-kinase type-2 alpha (Homo sapiens), P48426 | PI5P4Kalpha enzyme, ADP-Glo luminescence, 60 min; hits give low values | max response, % | hit rate 1.2% among 330,000; active = max response of -50% or lower; inconclusive = between -30% and -50%; inactive = -30% or higher; note: value at the top dose of about 77 µM
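PI5P4Kalpha ADP-Glo assay; 5 microM ATP final; 60 min RT reaction; HEPES pH 7.4/EGTA/CHAPS, 5% DMSO; controls lacking substrate or enzyme; luminescent end-point.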
BAZ2B block = qHTS Assay for Inhibitors of BAZ2B. Bromodomain adjacent to zinc finger domain protein 2B (Homo sapiens), Q9UIF8. AlphaScreen BAZ2B-H3K14Ac peptide displacement. Potency, µM (highest dose often 114 µM), most hits filed as inhibitors. hit rate 4.4% among 360,000; note: nearly all actives have a fitted effect of over 60% in size
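Inhibition is scored as reduced AlphaScreen emission. The BAZ2B/b-H3(5-23)K14Ac complex (50 nM each) in PBS pH 7.4, 0.01% Tween-20 meets compound (up to 110 uM) for 30 min at RT before bead addition.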
Large screens that a line does not name were inactive. Unless noted, calls come from the whole dose curve; as a rule, active = well fitted curve in the direction sought with a large enough effect; inconclusive = small, poorly fitted or top-dose-only effect, or another doubt; inactive = no such curve, though single readings can be large; an effect the other way counts as inactive or inconclusive.

CCOc1cccc2c1OC(c1cc(OC)c(OC)c(OC)c1)N1N=C(c3ccc(C)o3)CC21 (configuration not stated)	G9a inh 13µM, BAZ2B block inconclusive
O=C(NCC(c1ccco1)N1CCc2ccccc21)c1cccc([N+](=O)[O-])c1 (configuration not stated)	JMJD2A Tudor 56µM, BAZ2B block 50µM
CC(C)(C)NC(=O)NC(=O)CN1CCN(c2ccc(O)cc2)CC1	JMJD2A Tudor 22µM, G9a inh 3.2µM, HP1b binding inh inconclusive
COC(=O)c1c(-c2cccnc2)csc1NC(=O)c1cc(C)on1	PLK1 PBD inh 6.7µM, G9a inh inconclusive (no result: PI5P4K alpha inh)
CCCn1c(N)c(N(CCOC)C(=O)c2ccc(C#N)cc2)c(=O)[nH]c1=O	G9a inh 70.8µM
CCOC(=O)c1c(-c2ccc(C)cc2)csc1NC(=O)c1nc(SC(C)C)ncc1Cl	G9a inh 13µM (no result: PLK1 PBD inh, PI5P4K alpha inh)
CCOC(=O)c1c(-c2ccc(Cl)cc2)csc1NC(=O)CNCc1ccco1	JMJD2A Tudor 45µM, HP1b binding inh inconclusive, BAZ2B block 40µM
CC1CCc2c(sc(NC(=O)CCC(=O)O)c2C(=O)NC2CC2)C1 (configuration not stated)	JMJD2A Tudor inconclusive, PLK1 PBD inh 5.32µM, G9a inh 8.91µM, HP1b binding inh inconclusive
CCOc1ccc(-c2cc3c(=O)n(CC(=O)NCc4ccc(Cl)cc4)ccn3n2)cc1	none (no result: PLK1 PBD inh, PI5P4K alpha inh)
O=C(NCc1ccc(F)cc1Cl)c1cc(=O)[nH]c2ccc(S(=O)(=O)N3CCCCC3)cc12	none (no result: PLK1 PBD inh, PI5P4K alpha inh)
CCOC(=O)c1c(C)[nH]c(O)c1C=Nc1ccccc1	JMJD2A Tudor inconclusive, BAZ2B block 50µM
Cc1cc(C)n(C(C)CC(=O)Nc2ccc(C)c(F)c2)n1 (configuration not stated)	BAZ2B block inconclusive (no result: PLK1 PBD inh, PI5P4K alpha inh)
CCCCn1c(N)c(N(CCC(C)C)C(=O)CSc2nc3ccccc3n2C)c(=O)[nH]c1=O	JMJD2A Tudor 79µM (no result: G9a inh, BAZ2B block)
COC(=O)CSC1=C(C#N)C(c2ccsc2)CC(=O)N1 (configuration not stated)	G9a inh inconclusive
CSc1ccc(CCNC(=O)CSc2ccsc2[N+](=O)[O-])cc1	PLK1 PBD inh inconclusive, PI5P4K alpha inh -51
COc1cccc(CN2CC(C(=O)N3CCOCC3)CCC2=O)c1 (configuration not stated)	none
CCn1cc(CN2CCc3c([nH]c4ccccc34)C2c2cccc(O)c2)c(C)n1 (configuration not stated)	G9a inh inconclusive, BAZ2B block inconclusive
CC(C)C(C)NC(=O)COC(=O)c1cccc(C(=O)OCC(=O)NC(C)C(C)C)n1 (configuration not stated)	JMJD2A Tudor inconclusive, G9a inh 10µM, BAZ2B block inconclusive
O=S(=O)(N/N=C/c1ccc(Cl)cc1)c1ccc(Cc2ncc(C(F)(F)F)cc2Cl)s1	JMJD2A Tudor inconclusive, PLK1 PBD inh inconclusive, G9a inh 28.2µM, PI5P4K alpha inh inconclusive
Cc1nnc(N2C(=O)c3cccc4c([N+](=O)[O-])ccc(c34)C2=O)s1	PLK1 PBD inh inconclusive, G9a inh 50.1µM
CCOc1ccc(NC(=S)N(CCN2CCOCC2)Cc2ccc3c(c2)CCCN3CC)cc1	JMJD2A Tudor 35.5µM, G9a inh 28.2µM, HP1b binding inh inconclusive, BAZ2B block 11.2µM
CCOC(=O)c1ccc(NC(=O)CCC(=O)N2Cc3ccccc3Oc3ncccc32)cc1	none (no result: PLK1 PBD inh, PI5P4K alpha inh)
COc1ccc(N2CCN(C(=O)c3ccccc3Br)CC2)c([N+](=O)[O-])c1	JMJD2A Tudor inconclusive, G9a inh 56.2µM
O=C(c1ccc([N+](=O)[O-])o1)N1CCc2ccccc2C1	none
Cc1cc(C)c(S(=O)(=O)n2cnc(C)c2)c(C)c1	none (no result: PLK1 PBD inh, PI5P4K alpha inh)
CC1(C)c2[nH]c3ccccc3c2C[C@H]2C(=O)N(CCCO)CC(=O)N21	none
Cc1cccc(NC(=O)c2nc(S(C)(=O)=O)ncc2Cl)c1	G9a inh 8.9µM (no result: PLK1 PBD inh, PI5P4K alpha inh)
COc1ccccc1CNC(=O)N1CCN(S(=O)(=O)c2ccc(C)cc2)CC1	none
O=C(c1cnc(N2CCOCC2)c2ccccc12)N1CCN(c2ccccc2F)CC1	none (no result: PLK1 PBD inh, PI5P4K alpha inh)
CN1c2cccc3cccc(c23)N(C)C1c1cccs1	G9a inh 16µM, HP1b binding inh inconclusive, BAZ2B block inconclusive
CCOC(=O)C1(C)/C(=N/Nc2ccc(Cl)cc2)C(=O)C(=O)N1c1ccccc1 (configuration not stated)	JMJD2A Tudor 15.8µM, PLK1 PBD inh inconclusive, G9a inh inconclusive, HP1b binding inh inconclusive, BAZ2B block 56.2µM (no result: PI5P4K alpha inh)
COc1ccc(C2C=C(c3ccccc3)Nc3nnnn32)cc1 (configuration not stated)	G9a inh 50.1µM (no result: PI5P4K alpha inh)
S=C(NCCc1ccccn1)Nc1ccccc1	none
O=C(O)/C(=C\c1cccc(F)c1)c1ccc(S(=O)(=O)N2CCCCC2)s1	JMJD2A Tudor inconclusive, G9a inh 56µM, BAZ2B block inconclusive
CCCCCOc1ccc(C(O)C(CN2CCOCC2)c2ccccc2)cc1 (configuration not stated)	JMJD2A Tudor inconclusive, PLK1 PBD inh 27µM (no result: G9a inh)
FC(F)(F)c1ccccc1NC(=S)N1CCCC1	none
COCCCNC(=O)c1sc2nc(C)c(C(=O)Nc3ccc(Cl)cc3)c(-c3ccc(Br)cc3)c2c1N	none (no result: PLK1 PBD inh, PI5P4K alpha inh)
COc1ccc(S(N)(=O)=O)cc1C(=O)NNC(=O)c1cccc(S(=O)(=O)N2CCOCC2)c1	none (no result: G9a inh, BAZ2B block)
CC(C)CSc1oc(-c2ccco2)nc1S(=O)(=O)c1ccc(Br)cc1	none (no result: PLK1 PBD inh, PI5P4K alpha inh)
CCCCc1ccc(NC(=O)c2cc(-c3ccc(C)c(F)c3)on2)cc1	none (no result: PLK1 PBD inh, PI5P4K alpha inh)
O=C(C1CC=CCC1)N1CCN(C(=O)C2CC=CCC2)CC1 (configuration not stated)	PLK1 PBD inh 29.9µM
CCCCN(C(=O)CSc1nnc(-c2ccc(Cl)cc2)o1)c1c(N)n(CC(C)C)c(=O)[nH]c1=O	G9a inh 1µM
O=C1/C(=C/c2ccc(O)c(O)c2)Oc2cc(O)ccc21	G9a inh inconclusive, PI5P4K alpha inh -64, BAZ2B block 56µM
O=C(c1ccc(O)cc1)c1ccc(C(=O)c2ccc(O)cc2)cc1	none
CC(=O)/C(=N/Nc1ccccc1C)N1CCOCC1	JMJD2A Tudor 56.2µM, G9a inh 1µM
COc1ccccc1-n1c(-c2cccnc2)n[nH]c1=S	JMJD2A Tudor 4.5µM, G9a inh 3.2µM (no result: PI5P4K alpha inh)
COc1ccc(Cn2ccc3nc(C)c(C(=O)Nc4ccc(OC)cc4OC)cc3c2=O)cc1	none (no result: PLK1 PBD inh, PI5P4K alpha inh)
CN(C)CCCNc1ncnc2ccc(-c3ccc4c(c3)OCO4)cc12	none (no result: PLK1 PBD inh, G9a inh, HP1b binding inh, PI5P4K alpha inh, BAZ2B block)
